Results published in PubChem BioAssay (EPA / NIEHS).
Calls of active or inactive are those of the source. Rule for the calls: active = hit-call score of the fitted dose curve at least 0.9, where 1 is the maximum; inactive = score below 0.9.

Assay: CCTE_Shafer_MEA_acute_burst_percentage_mean: CCTE's Neural Acute Assay for Percentage of Spikes in a Burst, Shafer Lab (AID 2284017);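 for AC50: curve fitted for loss of signal so potency reflects decreased burst percentage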
Method: CCTE_Shafer_MEA_acute assay is conducted using Axion Biosystems 48 well microelectrode array (MEA) plates and Maestro recording system. Each well of the MEA plate contains a grid of 16 microelectrodes embedded in the culture surface. Electrically active cells, such as neurons, can be cultured over the electrodes, and electrical activity in these cells can be recorded extracellularly. The spontaneous firing of neurons is captured from each electrode on a microsecond timescale providing both temporally and spatially precise data. […] The CCTE_Shafer_MEA_acute assay uses primary cultures of rat cortical neurons. As these cultures mature over time, neural networks develop functional activity and form cohesive networks in which electrical activity can be highly coordinated. Baseline 40-minute recordings are made on days post-plating 13 or 15, followed by a secondary 40-minute recording after chemical exposure.CCTE_Shafer_MEA_acute_burst_percentage_mean is a component of the CCTE_Shafer_MEA_acute assay. It measures the percentage of spikes (action potential firing) in a single-electrode burst (temporally-clustered groups of spikes) as the number of spikes in bursts divided by the total number of spikes during a recording in a microelectrode array (MEA) using Axion Biosystems Maestro 768 channel amplifier with the AxIS adaptive spike detector. The average of the burst percentages across electrodes is calculated to report a well-level value. The recordings before and after chemical treatment are used to calculate a percent change in the mean burst percentage in each well.Data from the assay component CCTE_Shafer_MEA_acute_burst_percentage_mean was analyzed into 1 assay endpoint. This assay endpoint, CCTE_Shafer_MEA_acute_burst_percentage_mean, was analyzed in the negative analysis fitting direction relative to DMSO as the negative control and baseline of activity. Using a type of functional reporter, gain or loss-of-signal activity can be used to understand electrical activity.
Spontaneous activity in the cortical cultures was recorded using an Axion Biosystems Maestro 768 channel amplifier and Axion Integrated Studios (AxIS) v1.8 (or later) software. The amplifier recorded from all channels simultaneously (gain = 1200 x; sampling rate = 12.5 kHz/channel): raw signals were filtered with a Butterworth band-pass filter (300-5000 Hz), which filters out slower local field potentials leaving only fast potentials, i.e., "spikes", arising from extracellular currents associated with action potentials (Pine 2006; Wheeler and Nam 2011). On-line spike detection of filtered signals was conducted with the AxIS adaptive spike detector, using a threshold of 8x the root mean squared (rms) noise on each channel. Any electrodes with rms noise levels greater than 5 uV were grounded (e.g., no data were recorded). Once grounded, an electrode was grounded for the duration of the experiment. All recordings were conducted at 37 C. Wells were deemed usable if on the day of the exposure >/= 10 electrodes were active (defined as >/= 5 spikes/min). On DIV 13 or 15, a minimum of three wells from one cortical culture preparation were treated with each compound (0.03-40 uM). Prior to recording baseline activity, each mwMEA plate was placed in the Maestro at 37 C and allowed to sit for 20 min while firing rates stabilized. Baseline activity (40 min) was recorded before the addition of each compound. An additional 40 min of spontaneous activity was recorded in the presence of each compound. Changes in network parameters relative to baseline were assessed following compound treatment.

Row | Compound | outcome | AC50
1 | OCCCCO | inactive | –
2 | CC(C)[C@@H](Nc1ccc(C(F)(F)F)cc1Cl)C(=O)OC(C#N)c1cccc(Oc2ccccc2)c1 (stereo not given in full) | – | 0.62 µM (active)
3 | CCCCCCCCCCCCc1cccc(S(=O)(=O)O)c1 | inactive | –
4 | Cc1cc(C(F)(C(F)(F)F)C(F)(F)F)ccc1NC(=O)c1cccc(I)c1C(=O)NC(C)(C)CS(C)(=O)=O | – | 5.38 µM (active)
5 | Cc1ccccc1OP(=O)(Oc1ccccc1C)Oc1ccccc1C | – | 26.3 µM (active)
6 | CS(=O)(=O)c1ccc(C(=O)C2C(=O)CCCC2=O)c(Cl)c1COCC(F)(F)F | inactive | –
7 | CC1(C)[C@H](C(=O)O[C@H](C#N)c2cccc(Oc3ccccc3)c2)[C@@H]1/C=C(\Cl)C(F)(F)F | – | 0.841 µM (active)
8 | O=C(Cc1ccccc1)OCCc1ccccc1 | inactive | –
9 | CCCCOC(=O)COC(=O)c1ccccc1C(=O)OCCCC | inactive | –
10 | Clc1cccc(Cl)c1Cl | inactive | –
11 | CC(C)(C)c1ccccc1O | – | 20 µM (active)
12 | Oc1ccc(Cc2ccc(O)cc2)cc1 | inactive | –
13 | N#Cc1cccnc1 | inactive | –
14 | Oc1cc(Cl)c(Cl)cc1Cl | – | 36.5 µM (active)
15 | CN(C)C(=S)S | inactive | –
